Compound activity from PubChem BioAssay.
Compounds with a hit are over-represented: about 19% of the library has one in this group of screens.
MCF10A rerep: inducers of DNA re-replication in MCF 10A breast cells. MCF 10A DNA re-replication, Hoechst nuclear intensity, 48 h. Potency, µM (highest dose often 46.1 µM), for the others: at the top dose activity, positive = re-replication, actives largely listed as activators. 350,000 compounds, 2.9% hits. AID 624296; also: potency is read from the fitted curve at half-maximal effect; % of control where 0% means no effect; nearly all actives have a fitted effect of over 50% in size
DT40 TDP1 CPT: growth inhibition of DT40 Tdp1-/-;hTDP1 cells with camptothecin (screen for TDP1 inhibitors); AID 686979; 420,000 compounds, 12% hits; chicken DT40 Tdp1-/-;hTDP1 cells + 20 nM CPT, ATP luminescence, 48 h; Potency, µM (doses to about 46.2 µM), for the others: at the top dose activity change, negative = growth inhibition, usual class: inhibitors; also: potency is read from the fitted curve at half-maximal effect; % is scaled to controls: 0 for no effect and ±100 for the full control effect; nearly all actives have a fitted effect of over 55% in size
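Chicken DT40 Tdp1-/- cells complemented with human TDP1, 400 cells/well, exposed to compounds plus 20 nM camptothecin for at least 48 h at 37 C; viability read as ATP content by CellTiter-Glo luminescence.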
SW480 rereplic: induces DNA re-replication in SW480 colon adenocarcinoma cells; 340,000 compounds, 1.8% hits; SW480 DNA re-replication, Hoechst DNA content imaging, 48 h; Potency, µM (doses to about 46.1 µM), for the others: at the highest dose re-replication activation, actives largely listed as activators; also: potency is read from the fitted curve at half-maximal effect; % of control where 0% means no effect; nearly all actives have a fitted effect of over 55% in size
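First, 250 cells per well were seeded. Next, compound or vehicle (23 nL) was pinned in, plates sat 48 hr at 37 C. Finally Hoechst was added for 40 min before fluorescence scanning.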
TDP1 cell noCPT: qHTS for Inhibitors of human tyrosyl-DNA phosphodiesterase 1 (TDP1): qHTS in cells in absence of CPT. AID 686978, 2013. Potency, µM (top dose mostly 46.2 µM), inactives show top-dose activity change, negative = growth inhibition, actives largely listed as inhibitors. DT40 Tdp1-/- hTDP1 cells, no CPT, ATP luminescence, 48 h. 420,000 compounds, 15% hits; also: potency is read from the fitted curve at half-maximal effect; % is scaled to controls: 0 for no effect and ±100 for the full control effect; nearly all actives have a fitted effect of over 55% in size
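Growth of hTDP1-complemented DT40 Tdp1-knockout cells is measured by ATP luminescence after at least 48 hr compound exposure at 37 °C, with DMSO substituting for the 20 nM CPT used in the parallel screen.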
BCR signal inh: inhibitors of chronic active B-cell receptor signaling | ABC-DLBCL IkBa-CBG/CBR reporter, luminescence ratio, 4 h | Potency, µM (titrated, usually from 46.1 µM), without a hit: top-dose activity change, negative = inhibition, actives largely listed as inhibitors | 340,000 compounds, 0.05% hits | AID 493014; active = well fitted inhibition curve with a large enough effect in the signal ratio, with a control signal flat, not every such curve was filed as active; inconclusive = small, poorly fitted or top-dose-only effect, or effect the other way, or a change in a side signal; the % refers to the signal ratio;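 also: potency is read from the fitted curve at half-maximal effect; plate controls were basal doxycycline-induced cells for no effect and cells given 10 µM MG132 for full effect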
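Compounds up to 46 uM were incubated four hours with TMD8 cells whose green CBG68 luciferase is fused to IkappaBalpha; red CBR luminescence normalised the signal, and concentration-effect curves were fitted to fusion, red and ratio data.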
IL1B secr inh: inflammasome signaling inhibition, IL-1 beta readout; THP-1 LPS/ATP IL-1B secretion, AlphaLISA, 16 h; stronger effect = lower value; 360,000 compounds, 4.7% hits; AID 743279; activity change, % at 57.5 µM; in the data active = activity change below about -50%; inconclusive = mostly about -30% to -49%; also: % is scaled to controls: 0 for no effect and ±100 for the full control effect
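THP-1 cells pretreated 1 hr with compounds (up to 57.5 uM final), then stimulated with LPS (250 ng/mL final) plus ATP (1.25 mM final); secreted IL-1B measured by AlphaLISA after 16 hr, decreased signal indicating inhibition.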
Active calls of the source: *; [ ] = another dose, or the depositor's remark. Unless noted, calls follow the shape of the dose curve; as a rule, active = well fitted curve in the direction sought with a large enough effect; inconclusive = small, poorly fitted or top-dose-only effect, or another doubt; inactive = no such curve, though single readings can be large; an effect the other way counts as inactive or inconclusive.

For CC(=O)c1ccc(C(=O)NCC2Cc3cccc(-c4ncccn4)c3O2)cc1 (configuration not stated) the results were DT40 TDP1 CPT 3%[9.04 µM] and TDP1 cell noCPT -24%.
For CCOc1ccc(C2CC(c3ccc(OC)c(OC)c3)n3nc(N)nc3N2)cc1 (configuration not stated) the results were MCF10A rerep 0%, DT40 TDP1 CPT -22%, SW480 rereplic -5%, TDP1 cell noCPT -24%, BCR signal inh 2% and IL1B secr inh 16.
For NNC(=O)CN1C(c2ccccc2Br)=Nc2ccc(Br)cc2C1c1ccccc1 (configuration not stated) the results were MCF10A rerep 6%, DT40 TDP1 CPT inconclusive, SW480 rereplic -3%, TDP1 cell noCPT 16µM*, BCR signal inh inconclusive and IL1B secr inh -7.
Cc1c(NC(=O)c2cccc(NC(=O)COc3ccc(C#N)cc3)c2)c(=O)n(-c2ccccc2)n1C was read as MCF10A rerep inconclusive, DT40 TDP1 CPT -9%, SW480 rereplic inconclusive, TDP1 cell noCPT -47%, BCR signal inh -11% and IL1B secr inh -5.
Screening CN1C(=O)C(O)(CC(=O)/C=C\c2ccc3c(c2)OCO3)c2ccccc21 (configuration not stated) returned MCF10A rerep inconclusive, DT40 TDP1 CPT inconclusive, SW480 rereplic inconclusive, TDP1 cell noCPT inconclusive, BCR signal inh inconclusive and IL1B secr inh -101*.
COc1ccccc1Nc1ncnc2c1c(C)c(C)n2CCCN(C)C was read as MCF10A rerep inconclusive, DT40 TDP1 CPT 18µM*, SW480 rereplic 21µM*, TDP1 cell noCPT inconclusive, BCR signal inh 1% and IL1B secr inh inconclusive.
Screening O=C(N[C@@H](Cc1ccccc1)C(=O)OCc1ccccc1)c1nc[nH]c1C(=O)NCc1ccccc1 returned MCF10A rerep 10%, DT40 TDP1 CPT 18µM*, SW480 rereplic 1%, TDP1 cell noCPT inconclusive, BCR signal inh inconclusive and IL1B secr inh 10.
For CC(C)CN1CCN(CC#Cc2ccccc2)CC1CCO (configuration not stated) the results were MCF10A rerep 0.65µM*, DT40 TDP1 CPT -5%, SW480 rereplic -22%, TDP1 cell noCPT 1%, BCR signal inh inconclusive and IL1B secr inh 16.
For CC1NC(=O)c2cc3ccccc3cc2-n2c1nc1ccccc1c2=O (configuration not stated) the results were DT40 TDP1 CPT -22%, TDP1 cell noCPT inconclusive and IL1B secr inh -4.
For O=C(NC1CC1)c1cccc(NC(=O)C2CCCCC2)c1 the results were MCF10A rerep -10%, DT40 TDP1 CPT -5%, SW480 rereplic -32%, TDP1 cell noCPT -28% and IL1B secr inh 15.
O=C1c2cccc3cc([N+](=O)[O-])cc(c23)C(=O)N1CCN1CCCC1 was read as MCF10A rerep inconclusive, DT40 TDP1 CPT 0.21µM*, SW480 rereplic inconclusive, TDP1 cell noCPT 0.13µM*, BCR signal inh inconclusive and IL1B secr inh -98*.
Screening CC(=O)N1N=C(c2cccc(Cl)c2)OC1c1cccc([N+](=O)[O-])c1 (configuration not stated) returned MCF10A rerep 12%, DT40 TDP1 CPT inconclusive, SW480 rereplic -1%, TDP1 cell noCPT 21µM*, BCR signal inh -3% and IL1B secr inh -1.
For COc1ccccc1CNc1ncnc2ccc(-c3ccc(N(C)C)cc3)cc12 the results were DT40 TDP1 CPT 16µM* and TDP1 cell noCPT 13µM*.
`CN1CCN(C(=S)NC(=O)c2ccc(Br)cc2)CC1` gave MCF10A rerep -1%, DT40 TDP1 CPT inconclusive, SW480 rereplic -12%, TDP1 cell noCPT 5.2µM*, BCR signal inh inconclusive and IL1B secr inh -13.
`Cc1ccc(CSCC(=O)Nc2ccc(N3CCOCC3)cc2N2CCOCC2)cc1` gave MCF10A rerep -1%, DT40 TDP1 CPT inconclusive, SW480 rereplic 0%, TDP1 cell noCPT inconclusive, BCR signal inh 0% and IL1B secr inh -7.
Screening CCN1/C(=C/C=C/c2oc3ccc(-c4ccccc4)cc3[n+]2CC)Oc2ccc(-c3ccccc3)cc21 returned MCF10A rerep -9%, DT40 TDP1 CPT 0.0073µM*, SW480 rereplic inconclusive, TDP1 cell noCPT 0.073µM*, BCR signal inh inconclusive and IL1B secr inh -107*.
For CC(C)n1c(N2CCN(C(=O)NCc3ccccc3)CC2)nc2ccccc21 the results were MCF10A rerep -2%, DT40 TDP1 CPT inconclusive, SW480 rereplic -8%, TDP1 cell noCPT 23µM*, BCR signal inh -1% and IL1B secr inh -25.
Screening O=C(CNC(=O)c1ccc(Cl)c([N+](=O)[O-])c1)NCC1CCCO1 (configuration not stated) returned MCF10A rerep 6%, DT40 TDP1 CPT inconclusive, SW480 rereplic -2%, TDP1 cell noCPT -29%, BCR signal inh 2% and IL1B secr inh -5.
`COc1cc(-c2cc3nc(NCc4ccco4)ccn3n2)cc(OC)c1OC` gave DT40 TDP1 CPT 21µM*, TDP1 cell noCPT 12µM* and IL1B secr inh -12.
CC(C)c1ccccc1-n1c(SCc2cc(=O)oc3ccc4ccccc4c23)nnc1-c1cccnc1 was read as MCF10A rerep 19%, DT40 TDP1 CPT inconclusive, TDP1 cell noCPT 15µM*, BCR signal inh 7% and IL1B secr inh -51*.
`COc1ccc(Nc2nnc(C)c(=O)[nH]2)c(OC)c1` gave MCF10A rerep -3%, DT40 TDP1 CPT 1%, SW480 rereplic -12%, TDP1 cell noCPT -9%, BCR signal inh 0% and IL1B secr inh 6.
Cc1cc(-n2c(SCc3ccccc3F)nc3n[nH]c(C)c3c2=N)ccc1Cl was read as MCF10A rerep inconclusive, DT40 TDP1 CPT inconclusive, SW480 rereplic inconclusive, TDP1 cell noCPT inconclusive, BCR signal inh 22% and IL1B secr inh 0.
